Out of some 5,500 compounds screened, about 2,000 (36%) were called active. Another 18% or so got no clear call; they are omitted. Rule as the data show it: active = normalized growth mostly below about 0.91 (no sharp cut-off); inconclusive = no clear call, values can overlap the other calls; inactive = mostly above about 0.92. This is one part of the list.
Assay: chemical genetic growth profiling, strain panel (AID 1159580);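 also: tested at 20 µM; growth read once vehicle control cultures reached saturation at 30 °C; 1 = growth at the plate median or of vehicle wells; lower values mean less growth of the strain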
Details: growth OD

Measured: normalized growth

CCCc1c(OCCCCc2nn[nH]n2)ccc(C(C)=O)c1O
inactive: S. cerevisiae deletion strains, locus YAL013W, strain DEP1, active compounds read low 1.01 | S. cerevisiae deletion strains, locus YBR021W, strain FUR4, active compounds read low 1.03 | S. cerevisiae deletion strains, locus YBR229C, strain ROT2, active compounds read low 1.01 | S. cerevisiae deletion strains, locus YCL029C, strain bik1, active compounds read low 0.997 | S. cerevisiae deletion strains, locus YDL035C, strain GPR1, active compounds read low 1.02 | S. cerevisiae deletion strains, locus YDL074C, strain BRE1, active compounds read low 1.06 | S. cerevisiae deletion strains, locus YDL101C, strain DUN1, active compounds read low 1.02 | S. cerevisiae deletion strains, locus YDL134C, strain PPH21, active compounds read low 1.01 | S. cerevisiae deletion strains, locus YDL185W, strain tfp1, active compounds read low 0.968 | S. cerevisiae deletion strains, locus YDL192W, strain arf1, active compounds read low 0.995 | S. cerevisiae deletion strains, locus YDR101C, strain arx1, active compounds read low 0.991 | S. cerevisiae deletion strains, locus YDR150W, strain NUM1, active compounds read low 1.01 | S. cerevisiae deletion strains, locus YDR162C, strain NBP2, active compounds read low 1.01 | S. cerevisiae deletion strains, locus YDR318W, strain mcm21, active compounds read low 0.993 | S. cerevisiae deletion strains, locus YDR388W, active compounds read low 0.993 | S. cerevisiae deletion strains, locus YDR502C, strain sam2, active compounds read low 1.01 | S. cerevisiae deletion strains, locus YEL061C, strain CIN8, active compounds read low 1.01 | S. cerevisiae deletion strains, locus YER110C, active compounds read low 0.977 | S. cerevisiae deletion strains, locus YER155C, strain BEM2, active compounds read low 1.01 | S. cerevisiae deletion strains, locus YER167W, strain BCK2, active compounds read low 1.01 | S. cerevisiae deletion strains, locus YGL078C, strain dbp3, active compounds read low 0.996 | S. cerevisiae deletion strains, locus YGL086W, strain mad1, active compounds read low 1 | S. cerevisiae deletion strains, locus YGL248W, strain PDE1, active compounds read low 1.01 | S. cerevisiae deletion strains, locus YGR078C, strain PAC10, active compounds read low 1.01 | S. cerevisiae deletion strains, locus YGR135W, strain pre9, active compounds read low 1 | S. cerevisiae deletion strains, locus YGR229C, strain SMI1, active compounds read low 1.03 | S. cerevisiae deletion strains, locus YGR252W, strain gcn5, active compounds read low 0.934 | S. cerevisiae deletion strains, locus YHR030C, strain SLT2, active compounds read low 1.01 | S. cerevisiae deletion strains, locus YHR079C, strain IRE1 (second series), active compounds read low 0.992 | S. cerevisiae deletion strains, locus YHR094C, strain hxt1, active compounds read low 0.992 | S. cerevisiae deletion strains, locus YHR129C, strain ARP1, active compounds read low 1.01 | S. cerevisiae deletion strains, locus YHR200W, strain rpn10, active compounds read low 0.987 | S. cerevisiae deletion strains, locus YIL066C, strain RNR3, active compounds read low 1.02 | S. cerevisiae deletion strains, locus YIL073C, strain SPO22, active compounds read low 1.03 | S. cerevisiae deletion strains, locus YIL125W, strain kgd1, active compounds read low 1 | S. cerevisiae deletion strains, locus YIR030C, strain dcg1, active compounds read low 0.995 | S. cerevisiae deletion strains, locus YJL095W, strain BCK1, active compounds read low 1.02 | S. cerevisiae deletion strains, locus YJL134W, strain LCB3, active compounds read low 1.01 | S. cerevisiae deletion strains, locus YJL168C, strain set2, active compounds read low 0.993 | S. cerevisiae deletion strains, locus YJL187C, strain SWE1 (second series), active compounds read low 1.01 | S. cerevisiae deletion strains, locus YJR043C, strain POL32, active compounds read low 0.984 | S. cerevisiae deletion strains, locus YJR075W, strain HOC1, active compounds read low 1.02 | S. cerevisiae deletion strains, locus YKL009W, strain mrt4, active compounds read low 1.02 | S. cerevisiae deletion strains, locus YKL068W, active compounds read low 0.999 | S. cerevisiae deletion strains, locus YKL085W, strain MDH1 (second series), active compounds read low 0.999 | S. cerevisiae deletion strains, locus YKL085W, strain MDH1, active compounds read low 0.999 | S. cerevisiae deletion strains, locus YKL190W, strain CNB1, active compounds read low 1.01 | S. cerevisiae deletion strains, locus YKR001C, strain vps1, active compounds read low 0.957 | S. cerevisiae deletion strains, locus YLR039C, strain RIC1, active compounds read low 1.05 | S. cerevisiae deletion strains, locus YLR058C, strain SHM2, active compounds read low 1.01 | S. cerevisiae deletion strains, locus YLR102C, strain apc9, active compounds read low 0.997 | S. cerevisiae deletion strains, locus YLR262C, strain YPT6, active compounds read low 1.08 | S. cerevisiae deletion strains, locus YLR268W, strain sec22, active compounds read low 0.994 | S. cerevisiae deletion strains, locus YLR330W, strain CHS5, active compounds read low 1.01 | S. cerevisiae deletion strains, locus YLR342W, strain FKS1 (second series), active compounds read low 0.975 | S. cerevisiae deletion strains, locus YLR371W, strain rom2, active compounds read low 0.989 | S. cerevisiae deletion strains, locus YLR418C, strain cdc73, active compounds read low 0.984 | S. cerevisiae deletion strains, locus YML016C, strain PPZ1, active compounds read low 1.01 | S. cerevisiae deletion strains, locus YML032C, strain rad52, active compounds read low 0.995 | S. cerevisiae deletion strains, locus YML124C, strain tub3, active compounds read low 0.996 | S. cerevisiae deletion strains, locus YMR078C, strain ctf18, active compounds read low 0.994 | S. cerevisiae deletion strains, locus YMR223W, strain ubp8, active compounds read low 0.991 | S. cerevisiae deletion strains, locus YMR263W, strain SAP30, active compounds read low 1.01 | S. cerevisiae deletion strains, locus YMR307W, strain GAS1, active compounds read low 1.01 | S. cerevisiae deletion strains, locus YNL067W, strain RPL9B, active compounds read low 1.01 | S. cerevisiae deletion strains, locus YNL128W, strain TEP1, active compounds read low 1.01 | S. cerevisiae deletion strains, locus YNL153C, strain GIM3, active compounds read low 1.01 | S. cerevisiae deletion strains, locus YNL233W, strain BNI4, active compounds read low 1.01 | S. cerevisiae deletion strains, locus YNL250W, strain rad50, active compounds read low 0.996 | S. cerevisiae deletion strains, locus YNL271C, strain bni1, active compounds read low 0.997 | S. cerevisiae deletion strains, locus YNL298W, strain CLA4, active compounds read low 0.997 | S. cerevisiae deletion strains, locus YNL307C, strain MCK1, active compounds read low 0.993 | S. cerevisiae deletion strains, locus YNL322C, strain KRE1, active compounds read low 1.01 | S. cerevisiae deletion strains, locus YNR052C, strain pop2, active compounds read low 0.981 | S. cerevisiae deletion strains, locus YOL006C, strain TOP1, active compounds read low 1.09 | S. cerevisiae deletion strains, locus YOL012C, strain htz1 1.54 | S. cerevisiae deletion strains, locus YOL147C, strain pex11, active compounds read low 0.989 | S. cerevisiae deletion strains, locus YOR061W, strain CKA2, active compounds read low 1.01 | S. cerevisiae deletion strains, locus YOR069W, strain VPS5, active compounds read low 1 | S. cerevisiae deletion strains, locus YOR136W, strain idh2, active compounds read low 0.986 | S. cerevisiae deletion strains, locus YOR144C, strain elg1, active compounds read low 0.994 | S. cerevisiae deletion strains, locus YOR184W, strain ser1, active compounds read low 0.992 | S. cerevisiae deletion strains, locus YOR316C, strain cot1, active compounds read low 1 | S. cerevisiae deletion strains, locus YPL055C, strain LGE1, active compounds read low 1.03 | S. cerevisiae deletion strains, locus YPL241C, strain CIN2, active compounds read low 1 | S. cerevisiae deletion strains, locus YPR119W, strain clb2, active compounds read low 0.992 | S. cerevisiae deletion strains, locus YPR141C, strain kar3, active compounds read low 1.01 | S. cerevisiae deletion strains, locus YPR163C, strain tif3, active compounds read low 0.986 | S. cerevisiae deletion strains, locus YPR167C, strain met16, active compounds read low 0.992 | S. cerevisiae deletion strains, strain wtn01, active compounds read low 0.993 | S. cerevisiae strains, strain wild type, active compounds read low 1.01

— PubChem BioAssay AID1159580 (chemical genetic matrix, 2015)
